From the supplement of paper PMC6555819

The sequences below were run on VDR:RXRa (NR concentration 270 nM, RXRa partner concentration 90 nM) (assay: PBM binding z-score (relative to random genomic background probes); higher = stronger binding; sequences stand for … in GC…GCGATTGACAGCGTAGAATGAAGG).
Protocol: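 Protein-binding microarray (Agilent 4x180K custom design, double-stranded 60-nt probes: 5' GC cap, 34-nt variable region, 24-nt constant primer region; full probe sequence given). Purified or IVT nuclear receptor:RXRα heterodimers (3:1 NR:RXRα, mostly 270:90 nM) or homodimers were incubated for 1 h in PBS with 2% milk and no ligand, then detected with Alexa488 antibodies. Fluorescence from o1-orientation probes (~5 replicates averaged) was converted to z-scores against 500 random hg19 background probes. Variable regions are seed direct-repeat (DR0–DR5) sites, all their single-nucleotide variants and half-site ablations.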
GATACAGGGTTAAGGCCAGAGTACGCGTATTGAT showed a PBM binding z-score of 1.05. With CCGAATGGGGCATAAGGTTACCATAAGCCAGCCC the PBM binding z-score was 0.232. TCGAGTAGGTTACTAATGGGGCATTCAGCTTTCT gave a PBM binding z-score of 0.0839. CGTCCAAGATCAGAGAGGTCAGTGAATGCCGAGT gave a PBM binding z-score of 3.82. In the case of GCTAGCAGGCCATTTGGGTCACGCAATGACGGGC, the PBM binding z-score is reported as 1.61. For TAGCCCAGGTCATTGGGCCAGTATAGTACGCATC, the PBM binding z-score was 3.03. TCATATAGGTAACGGTGAAAGTCGAACGATATGA was tested, and the PBM binding z-score was 0.164. Sequence CCTCGGAGGACAACAGAAGGTCAGAGCTGCCAGA has a PBM binding z-score of 1.35. Sequence CCAGACAGGTGAGAAGGTTACTCAGCCTCGATTA has a PBM binding z-score of 0.635. CGTCCAAGGTCGGAGAGGTCAGTGAATGCCGAGT showed a PBM binding z-score of 6.04. Sequence TCTTGTAGATCAAGCAGTTTAAGAAAGCCTGAGT has a PBM binding z-score of 0.549. CTCGAAAGGTCGTGCTCAGGTGAATATACCAAAC showed a PBM binding z-score of 3.77. Work on ATCGAAAGGTCGAAGGTGATTATACCCACCCGAA yielded a PBM binding z-score of 2.61. For TGTCAAAGTTCCAAGGTAACGTAAGTATCCACAC, the PBM binding z-score was 0.281. Work on ACTAGCCGGCCAAGTTTGGGTCACTCAAACAAAG yielded a PBM binding z-score of 0.6. With CTCGAAAGGTAGGTTGAGGTGAGTATACGGATAA the PBM binding z-score was 0.309. Sequence AGAACGAGGGCAATCAGTTGATAGCACGGGTGGC has a PBM binding z-score of 2.58. CTCGAATGGTCGTGCTCAGGTGAGTATACCAAAC gave a PBM binding z-score of -0.155. For CGTCCAAGGTGAATGCTAGGTCAGTGAAAGCATT, the PBM binding z-score was 0.559. AATACAGGGTCACTAGACCAGAGTAGGTACGAAT showed a PBM binding z-score of 3.98. ATCTCTGGGTAAAAGTTCAGTGAATCCCGAGGAT was tested, and the PBM binding z-score was 1.25. ATCGAAAGGTCGACGGTGAGTATACCCACCCGAA was tested, and the PBM binding z-score was 2.62. ACTTACGGGTCAACGAGGTTATACCACGCGTATA gave a PBM binding z-score of 7.92. Work on CCTCGGAGGACAGAAGGTCAGAGCGGTCCGCTTT yielded a PBM binding z-score of 1.83. With ATCTCTAGGTAATGTTCAGTGAAAGATCGATAGA the PBM binding z-score was 0.188. For CAAACTAGGTCACCGGAAGGTCAGAGTCCGCATG, the PBM binding z-score was 4.86. Sequence TCTTATAGGTAATACAGGTGAAAGTCGGCATCTA has a PBM binding z-score of 1.36. In the case of ATCTCTAGGTAAAACTCAGTTCAGTGAAGAACGC, the PBM binding z-score is reported as 1.5. In the case of GTACCAAGGAGAATAGGTCGTTGATGAGTAGGCG, the PBM binding z-score is reported as 0.0366. Sequence TCTTGTCGATCAGCAGGTTAAGAAAGCTGGCCAA has a PBM binding z-score of 0.358. CGTCCAAGGTCAACGTCAGTGAAAGAGACTCGAA was tested, and the PBM binding z-score was 4.05. Work on AGAACGCGGGCAATGAGTTGATAGCACGGGTGGC yielded a PBM binding z-score of 1.56. With CGTCCAAGGTCAGCAGGTCAGTCAAAGCGACGTG the PBM binding z-score was 4.02. AGTCAAAATTCATCTAGGTAACGTAAGATATGCT gave a PBM binding z-score of -0.0109. In the case of ATCGAAAGGTCGTGAGGTGAATATACAGAAAGGC, the PBM binding z-score is reported as 3.88. CCTTACGGGTCACGAGGTTACAGCACGACGAGCG gave a PBM binding z-score of 5.28. TTACCAAGGTTAAGGTCGTTGATCCCTCTGTAGA was tested, and the PBM binding z-score was 3.3. CCTGCTAGGTCAATGGTCATCTAAAGCAGCTCGC showed a PBM binding z-score of 1.31. GATACAGGGTCAGCTAGAGGCCAGAGGATGGAAA showed a PBM binding z-score of 3.12. For CCTACTGGGCCTAGGTCATTGATCAGTCAAAGCA, the PBM binding z-score was 0.813.
